Molecules are shown by their SMILES. Values joined by “and” are separate entries in the source; they are usually repeats but may differ in a detail not shown here. Equal values may be shown once. Screen size: about 230,000 compounds; about 310 (0.13%) were called active. About 2% were inconclusive and are not listed. Only a selection was taken, and actives are over-represented in it overall. A number with no mark means an inactive call. Calls follow the shape of the dose curve; as a rule, active = well fitted activation curve with a large enough effect; inconclusive = small, poorly fitted or top-dose-only effect; inactive = no such curve, though single readings can be large or run the other way.
Potency is read from the fitted curve at half-maximal effect.

This assay is described as follows: qHTS Multiplex Assay to Identify Dual Action Probes in a Cell Model of Huntington: Cytoprotection (ATP). Also: nearly all actives have a fitted effect of over 45% in size.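 As to cytoprotection (ATP increase): toxic huntingtin expression switched on by the ecdysone agonist tebufenozide; % of control where 0% means no effect.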 The settings on record: PC12 HTT-Q103 induced, ATP luminescence, 40 h; series mostly up to 56.4 µM; cytoprotection (ATP increase): at the top concentration. The source says:
NIH Chemical Genomics Center [NCGC]
NIH Molecular Libraries Probe Production centers Network [MLPCN]
Assay Submitter (PI): Wei Zheng
Huntington's disease is a neurodegenerative disorder caused by a trinucleotide repeat expansion in Exon 1 of the Huntingtin gene. The CAG trinucleotide encodes glutamine and polyglutamine expansions cause cell death in selective areas of the brain. Huntington polyglutamine repeats have the tendency to form aggregates which are observable in later stages of the disease. The exact nature of the aggregates, whether toxic, protective, or insignificant, is unclear.
A stable PC12 cell line containing a gene fusion of Exon 1 of the Huntingtin gene linked to GFP under the control of the inducible ecdysone promoter were used as the cell-based model of Huntington Disease for high throughput screening. Exon 1 of the Huntingtin gene contained an expansion of 103 polyglutamines (Q103) which, when expressed, caused cell death and distinct, bright GFP aggregates. The amount of cell death and the size and intensity of GFP aggregates increased over time and induction level. The cell death were quantified with a measurement of ATP content in the cells. A maximal 40-50% of cell death was observed when the Huntington gene was induced in this cell line.
We optimized this assay in a homogeneous 1536 well format. A quantitative high throughput screen (qHTS) was conducted on the PC12 cells which were induced to express the toxic fusion construct. Small molecules which prevented cell death were identified by using a luminescent ATP quantification method (Perkin Elmer's ATPlite).
PC12 cells stably containing a construct with an ecdysone inducible promoter expressing GFP fused to the exon 1 of HTTQ103 (Huntington protein which containing a 103 ployglutamine expansion) were used.
NCGC Assay Protocol Summary:
Sequence, Parameter, Description
1, Reagent, 5 uL 1500 cells/well 1536 TC treated White clear bottom plate
2, Compound, 23 nL Tebufenozide inducer (100 nM final) to all columns
3, Compound, 23 nL 40 uM to 0.5 nM Libraries
5, Reagent, 5 ul ATPLite cell death assay reagent
6, Detector, 4 sec integration with a Viewlux Luminescent
Media consisted of phenol red free DMEM + 5% equine serum (Hyclone # SH30072.03 ), 5% supplemented Bovine Calf Serum (Hyclone # SH30074.03 ), 1x pen/strep, no G418
Control columns: 1 = DMSO, 2= 2 uM teb dilns (1:1), 4 = 100 nM Teb inducer. Sample columns received 100 nM Teb.
On to `CC(C)(O)/C=C\C(=O)[C@](C)(O)[C@H]1[C@H](O)C[C@]2(C)[C@@H]3CC=C4[C@@H](C=C(O)C(=O)C4(C)C)[C@]3(C)C(=O)C[C@@]12C`, for which the Potency was 5.01 µM (active).
Turning to `C[N+]1(C)C2CC(OC(=O)C(CO)c3ccccc3)CC1[C@@H]1O[C@H]21` (some centres undefined), the cytoprotection (ATP increase) is 17.6% [at 1.9 µM] and 4.91% [at 1.9 µM].
On the same count and under the same terms, the figure for `CC1=CC(=O)C2=C(C)C[C@H](O)[C@@H]3[C@@H](OC(=O)[C@H]3C)[C@H]12` is -1.12%.
`CC(C)(O)[C@H]1[C@H]2OC(=O)[C@@H]1[C@]1(O)C[C@H]3O[C@]34C(=O)O[C@H]2[C@]14C`: the “cytoprotection (ATP increase)” value is -10.1%.

Values taken from PubChem BioAssay AID1471 (National Center for Advancing Translational Sciences (NCATS), 2008).
